Molecules are shown by their SMILES. Several values for one entry are separate records, joined by “and”; a condition that tells them apart may be missing. Identical values can stand only once. Inconclusive results are not listed. Entries that show only a call come without a potency. More than one record can exist for a structure, and the calls need not agree. Activity calls are given as the source filed them. Calls come from the whole dose curve; as a rule, active = well fitted cell-killing curve with a large enough effect in the repeat runs; inconclusive = weak or mixed curves; inactive = no such curve, though single readings can be large or run the other way. Starred links: 1 amine or outer side, 2 acyl side, 3 side chain; linkers in the order of their positions; H or OH if unused. Positions of bridges follow the written chain, without caps; N, C: chain ends. Non-standard residues stand in square brackets, D forms with d. Residues, ends and D or L forms follow the SMILES beside them. Chains are numbered I, II in the order given. Actinocin(9to1) = Cc1c2oc3c(C)ccc(C(=O)[*:1])c3nc-2c(C(=O)[*:2])c(N)c1=O; NMeV = CN[C@H](C(=O)O)C(C)C; Sar = CNCC(=O)O
Potency is the fitted concentration of half-maximal effect.

A short description of this assay: qHTS assay for identifying genotoxic compounds that show differential cytotoxicity against isogenic chicken DT40 cell lines with known DNA damage response pathways - Rad54/Ku70 mutant cell line (AID 743015). Note: nearly all actives have a fitted effect of over 60% in size. The settings on record: DT40 Rad54/Ku70 mutant viability, CellTiter-Glo, 40 h; series mostly up to 66.8 µM. The text has this:
National Center for Advancing Translational Sciences [NCATS]
NIH Chemical Genomics Center [NCGC]
U.S. Environmental Protection Agency [EPA]
National Institutes of Environmental Health Sciences [NIEHS]
National Toxicology Program [NTP]
U.S. Food and Drug Administration [FDA]
DNA repair pathways play a critical role in cellular homeostasis by repairing DNA damage induced by endogenous processes and xenobiotics. Isogenic chicken DT40 cell lines deficient in different DNA repair pathways can be used to identify genotoxic compounds and aid in characterizing the nature of the DNA damage induced. Two DNA repair-deficient cell lines with disrupted genes, Rad54/Ku70 or Rev3, were used to screen the Tox21 10K compound library. Possible genotoxicity was based on the presence of a significant increase in cytotoxicity in one or more of the DNA repair-deficient cell lines compared to that observed in the parental DNA repair-proficient cell line. CellTiter Glo viability assay (Promega, Madison, WI) was used to measure cell viability in these cells after compound treatment. This assay includes the data from the Rad54/Ku70 mutant cell line.
Tox21 Assay Protocol Summary:
300 DT40 mutant cells in 5 uL/well were dispensed into white, solid-bottom 1536-well plates using a Multidrop Combi (ThermoFisher Scientific, Waltham, MA) dispenser. After the assay plates were incubated at 37 C/5% CO2 for approximately 0.5 hour, 23 nL of compounds dissolved in DMSO, positive controls or DMSO only was transferred into the assay plate by a pintool work station (Kalypsys, San Diego, CA). The assay plates were incubated at 37 C/5% CO2 for 40 hours. After 5 uL per well of CellTiter-Glo reagent was added into each well of the assay plates, the plates were incubated for 30 min at room temperature and the luminescence intensity of the plates was measured using a ViewLux (PerkinElmer, Shelton, CT) plate reader.
For `Cc1cc(Cc2cc(C)cc(C(C)(C)C)c2O)c(O)c(C(C)(C)C)c1`, the Potency was 9.74 µM (active) and 15.4 µM (active).
In the case of `CCN(CC)C(=O)Nc1ccc(OCC(O)CNC(C)(C)C)c(C(C)=O)c1` (stereo not given) it was “inactive”.
In the case of `CCCCCCCCCCCCCCCCCl`, the Potency entry is “inactive”.
On to `Cc1c(O)cccc1C(=O)N[C@@H](CSc1ccccc1)[C@H](O)CN1C[C@H]2CCCC[C@H]2C[C@H]1C(=O)NC(C)(C)C`, for which the Potency was 13.3 µM (active) and 18.8 µM (active).
As for `Cc1cc(OCCOCC[N+](C)(C)Cc2ccccc2)ccc1C(C)(C)CC(C)(C)C`, the Potency was 1.06 µM (active) and 765 nM (active).
In the case of `O=Nc1ccc(Nc2ccccc2)cc1` it was 3.08 µM (active) and 2.17 µM (active); in that of `CCC[C@H](N[C@@H](C)C(=O)N1[C@H](C(=O)O)C[C@@H]2CCCC[C@@H]21)C(=O)OCC`, “inactive”.
`CC(C)CCOCc1ccccc1`: the Potency entry is “inactive”.
`O=C(Nc1ccccc1SSc1ccccc1NC(=O)c1ccccc1)c1ccccc1`: the Potency was 2.45 µM (active) and 1.72 µM (active).
With `CCC(C)(Oc1ccc(C2(c3ccc(OC(C)(CC)C(=O)O)cc3)CCCCC2)cc1)C(=O)O` (stereo not given), the Potency result is “inactive”.
In the case of `Nc1cc(Cl)c(-c2cc(Cl)c(N)cc2Cl)cc1Cl`, the Potency was 2.73 µM (active) and 4.33 µM (active).
In the case of `Cc1ccc(-c2cc(C(F)(F)F)nn2-c2ccc(S(N)(=O)=O)cc2)cc1`, the Potency is 29.8 µM (active) and 54.3 µM (active) and 24.3 µM (active).
In the case of `CC[C@H]1CN2CCc3cc(OC)c(OC)cc3[C@@H]2C[C@@H]1C[C@H]1NCCc2cc(OC)c(OC)cc21` it was 23.7 nM (active) and 21.8 nM (active); in that of `O=S(=O)(O)c1ccc2nc(-c3ccccc3)[nH]c2c1`, 58.2 µM (active); in that of `CC(=O)CC(C)=O`, “inactive”.
Regarding `OCCN1CCNCC1`, the Potency entry was “inactive”.
In the case of `c1ccc2n[nH]nc2c1` it was “inactive”; in that of `NC(N)=Nc1nc(CSCC/C(N)=N/S(N)(=O)=O)cs1`, “inactive”.
In the case of `NCCCCCC(=O)O` it was “inactive”; in that of `CC(=O)OCC1=C(C(=O)O)N2C(=O)[C@@H](NC(=O)Cc3cccs3)[C@H]2SC1`, “inactive”; in that of `c1cnc2cc3c(cc2n1)C1CNCC3C1`, “inactive”.
Take `CNC1(C)C2CCC(C2)C1(C)C` (stereo not given): the Potency result is “inactive”.
Regarding `O`, the Potency result was “inactive”.
In the case of `COc1ccc(COC(C)=O)cc1` it was “inactive”.
On to `CC1=CC(=O)c2ccccc2C1=O`, for which the Potency was 26.6 µM (active) and 15.4 µM (active).
As to `[Cl][In]([Cl])[Cl]`, the Potency result is “inactive”.
`Cc1c2oc3c(C)ccc(C(=O)N[C@@H]4C(=O)N[C@H](C(C)C)C(=O)N5CCC[C@H]5C(=O)N(C)CC(=O)N(C)[C@@H](C(C)C)C(=O)O[C@@H]4C)c3nc-2c(C(=O)N[C@@H]2C(=O)N[C@H](C(C)C)C(=O)N3CCC[C@H]3C(=O)N(C)CC(=O)N(C)[C@@H](C(C)C)C(=O)O[C@@H]2C)c(N)c1=O` (I: T[dV]P[Sar][NMeV] / II: T[dV]P[Sar][NMeV]; ester I:1-I:C, II:1-II:C; linker I:N-II:N via Actinocin(9to1)): the Potency was 0.0024 µM (active).
For `CCCCCCCCCCCCc1ccccc1O`, the Potency is 12 µM (active) and 27.3 µM (active).
For `CC(C)(C)NCC(O)c1cc(O)cc(O)c1` (stereo not given), the Potency result was “inactive”.
In the case of `CCCC(=O)c1ccccc1`, the Potency entry is “inactive”.
`COc1nc(C)nc(Cl)c1NC1=NCCN1`: the Potency entry is “inactive”.
For the molecule `Oc1c(Cl)cc(Cl)cc1Sc1cc(Cl)cc(Cl)c1O`, the Potency is 17.3 µM (active) [middle of 4 runs].
In the case of `COc1ccc(CCN(C)CCCC(C#N)(c2ccc(OC)c(OC)c2)C(C)C)cc1OC` (stereo not given) it was 29.8 µM (active) and 61 µM (active); in that of `O=C(Oc1ccccc1)c1ccccc1O`, “inactive and 61.1 µM (active)”.
`CCc1cc(C(C)(C)C)c(O)c(C(C)(C)C)c1`: the Potency entry is “inactive”.
For the molecule `NC(Cc1ccc(Cl)cc1)C(=O)O` (stereo not given), the Potency result is “inactive”.
As for `CC(=O)CC(=O)Nc1ccc2[nH]c(=O)[nH]c2c1`, the Potency result was “inactive”.
For `O=C1OC2(c3ccc(O)cc3Oc3cc(O)ccc32)c2ccccc21`, the Potency result was “inactive”.
Regarding `C=C(C)C(=O)O`, the Potency result is “inactive”.
Regarding `CCN(CC)c1ccc2c(C)cc(=O)oc2c1`, the Potency is 61.6 µM (active).

The record behind these values is PubChem BioAssay (Tox21).
